Reference: PubChem BioAssay (Tox21)
Where “and” joins values, the source holds several entries; their conditions need not be identical. Equal entries are not always repeated. Records with an inconclusive call do not appear. A number with no mark means an inactive call. Calls of active or inactive are those of the source. Calls come from the whole dose curve; as a rule, active = well fitted cell-killing curve with a large enough effect in the repeat runs; inconclusive = weak or mixed curves, or effect the other way; inactive = flat fitted curve, though single readings scatter.

Experiment: cAMP Responsive Elements (CRE) small molecule antagonists, cell-based qHTS assay: qHTS cell viability counter screen (AID 2060913); note: nearly all actives have a fitted effect of over 40% in size; note: potency is the fitted concentration of half-maximal effect
Settings: CRE-bla HEK293T viability, CellTiter-Glo luminescence, 5 h; series mostly up to 92.4 µM; viability change, negative = cytotoxic: at the top concentration
Outline: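 CRE-bla HEK293T cells were seeded in assay medium with 10% dialyzed FBS, incubated 18 hrs at 37 C, then exposed to compounds plus 0.25 uM final NKH477 for 3 hrs. Viability was read by CellTiter-Glo luminescence after 30 min, in the same wells.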
% is set by controls: 0 for no effect and ±100 for the full control effect.

Structure (SMILES)	Potency	viability change, negative = cytotoxic
CCCN1C=CN(C)C1	inactive	
CC(C)[C@H](N)C(=O)OCCOCn1cnc2c(=O)[nH]c(N)nc21		2.34% [at 42.5 µM]
CCCCOC(=O)CCCCCCCCC(=O)OCCCC	inactive	
C[C@@H]1C[C@H]2[C@@H]3C[C@H](F)C4=CC(=O)C=C[C@]4(C)[C@@]3(F)[C@@H](O)C[C@]2(C)[C@@]1(O)C(=O)CO		3.65% [at 42.5 µM]
CN(C)C(=S)SC(=S)N(C)C	62.7 µM (active) and 3.2 µM (active)	
O=C(N/N=C/c1ccccc1O)c1ccncc1		14% [at 42.5 µM]
CCOC(=O)OCC		4.53%
NS(=O)(=O)c1cc(C(=O)O)cc(N2CCCC2)c1Oc1ccccc1		-5.95% [at 42.5 µM]
OCC(CO)N[C@H]1C[C@](O)(CO)[C@@H](O)[C@H](O)[C@H]1O		4.67% [at 42.5 µM]
O=C(O)CCCCC1CCSS1 (stereo not given)	inactive	
CC(=O)Oc1ccc2c(c1)CC[C@@H]1[C@@H]2CC[C@]2(C)[C@@H](O)CC[C@@H]12		-0.458% [at 42.5 µM]
CCC(O)OCCCOC (stereo not given)	inactive	
O=c1[nH]c(=O)n([C@H]2O[C@H](CO)[C@@H](O)[C@@H]2O)cc1/C=C\Br		4.18% [at 42.5 µM]
CC[C@H]1CN2CCc3cc(OC)c(OC)cc3[C@@H]2C[C@@H]1C[C@H]1NCCc2cc(OC)c(OC)cc21		-0.502%
Cc1cc(=O)oc2cc(O)ccc12	inactive	
C/C=C(C)/C=C/C=C(C)C	inactive	
c1ccc(CNCCNCc2ccccc2)cc1		2.3% [at 42.5 µM]
Clc1cccnc1		14.6%
Brc1cc(Br)cc(Br)c1		1.53%
CCC(C)N(C)C(=O)c1cc2ccccc2c(-c2ccccc2Cl)n1 (stereo not given)		6.22% [at 42.5 µM]

Structure (SMILES)	Potency	viability change, negative = cytotoxic
CN(C)C(=O)CNC(=O)Cc1ccccc1		-6.36% [at 42.5 µM]
Nc1c[n+](N2CCOCC2)no1		6.48% [at 42.5 µM]
COC(=O)c1ccc(C(=O)OC)c(C(=O)OC)c1		3.1%
Nc1ccc(C(=O)NCC(=O)O)cc1		-0.157% [at 42.5 µM]
Nc1ccn([C@H]2CS[C@@H](CO)O2)c(=O)n1		9.13%
COc1ccc2cc(C=O)ccc2c1		0.28% [at 42.5 µM]
Clc1cc(Cl)c(-c2c(Cl)c(Cl)cc(Cl)c2Cl)cc1Cl		14.9% [at 42.5 µM]
Nc1ccc(Oc2ccc(N)c(N)c2)cc1		11.3%
c1ccc2c(c1)CCC2		0.0194%
CCc1cccc(C)c1N(C(=O)C(=O)O)C(C)COC (stereo not given)		-0.724%
O=C(O)c1cc(=O)[nH]c(=O)[nH]1	inactive	
Oc1ccc(Cc2ccccc2O)cc1	inactive	
CO[C@@]1(NC(=O)CSC[C@@H](N)C(=O)O)C(=O)N2C(C(=O)O)=C(CSc3nnnn3C)CS[C@@H]21		3.67% [at 42.5 µM]
CCCCOCCOCCOC(C)=O		14.1%
CCC(C)C1N=C(C)C(C)S1 (stereo not given)		-5.3%
CC(=O)SC[C@@H](Cc1ccccc1)C(=O)NCC(=O)OCc1ccccc1		2% [at 42.5 µM]
CN1CCC(=C2c3ccccc3CCc3sccc32)CC1		-3.56% [at 42.5 µM]
FC(F)(F)C(F)(F)C(F)(F)C(F)(F)CCI		2.31% [at 42.5 µM]
CNC(C)=O		5.11%
C=CC(C)CCC=C(C)C (stereo not given)		2.48%

Experiment: cAMP Responsive Elements (CRE) small molecule agonists, cell-based qHTS assay: qHTS cell viability counter screen (AID 2060914); note: nearly all actives have a fitted effect of over 50% in size
Settings: CRE-bla HEK293T viability, CellTiter-Glo luminescence, 5 h; series mostly up to 92.4 µM; activity change, negative = cytotoxicity: at the top concentration
Outline: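 In the same wells as the reporter read, viability of CRE-bla HEK 293T cells was quantified by CellTiter-Glo luminescence after a 3 h compound exposure.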

Structure (SMILES)	Potency	activity change, negative = cytotoxicity
CCCN1C=CN(C)C1	inactive	
CC(C)[C@H](N)C(=O)OCCOCn1cnc2c(=O)[nH]c(N)nc21		-0.0711% [at 42.5 µM]
CCCCOC(=O)CCCCCCCCC(=O)OCCCC	inactive	
C[C@@H]1C[C@H]2[C@@H]3C[C@H](F)C4=CC(=O)C=C[C@]4(C)[C@@]3(F)[C@@H](O)C[C@]2(C)[C@@]1(O)C(=O)CO		13.5% [at 42.5 µM]
CN(C)C(=S)SC(=S)N(C)C	inactive	
O=C(N/N=C/c1ccccc1O)c1ccncc1		-1.61% [at 42.5 µM]
CCOC(=O)OCC		-2.6%
NS(=O)(=O)c1cc(C(=O)O)cc(N2CCCC2)c1Oc1ccccc1		-3.39% [at 42.5 µM]
OCC(CO)N[C@H]1C[C@](O)(CO)[C@@H](O)[C@H](O)[C@H]1O		7.15% [at 42.5 µM]
O=C(O)CCCCC1CCSS1 (stereo not given)	inactive	
CC(=O)Oc1ccc2c(c1)CC[C@@H]1[C@@H]2CC[C@]2(C)[C@@H](O)CC[C@@H]12		24.2% [at 42.5 µM]
CCC(O)OCCCOC (stereo not given)		5.66%
O=c1[nH]c(=O)n([C@H]2O[C@H](CO)[C@@H](O)[C@@H]2O)cc1/C=C\Br		6.18% [at 42.5 µM]
CC[C@H]1CN2CCc3cc(OC)c(OC)cc3[C@@H]2C[C@@H]1C[C@H]1NCCc2cc(OC)c(OC)cc21		10.2%
Cc1cc(=O)oc2cc(O)ccc12	inactive	
C/C=C(C)/C=C/C=C(C)C	inactive	
c1ccc(CNCCNCc2ccccc2)cc1		2.15% [at 42.5 µM]
Clc1cccnc1		2.98%
Brc1cc(Br)cc(Br)c1		1.69%
CCC(C)N(C)C(=O)c1cc2ccccc2c(-c2ccccc2Cl)n1 (stereo not given)		3.1% [at 42.5 µM]

Structure (SMILES)	Potency	activity change, negative = cytotoxicity
CN(C)C(=O)CNC(=O)Cc1ccccc1		-5.94% [at 42.5 µM]
Nc1c[n+](N2CCOCC2)no1		1.23% [at 42.5 µM]
COC(=O)c1ccc(C(=O)OC)c(C(=O)OC)c1		1.28%
Nc1ccc(C(=O)NCC(=O)O)cc1		-8.9% [at 42.5 µM]
Nc1ccn([C@H]2CS[C@@H](CO)O2)c(=O)n1		1.3%
COc1ccc2cc(C=O)ccc2c1		21.5% [at 42.5 µM]
Clc1cc(Cl)c(-c2c(Cl)c(Cl)cc(Cl)c2Cl)cc1Cl		4.06% [at 42.5 µM]
Nc1ccc(Oc2ccc(N)c(N)c2)cc1		16.7%
c1ccc2c(c1)CCC2		1.41%
CCc1cccc(C)c1N(C(=O)C(=O)O)C(C)COC (stereo not given)		-1.99%
O=C(O)c1cc(=O)[nH]c(=O)[nH]1	inactive	
Oc1ccc(Cc2ccccc2O)cc1	inactive	
CO[C@@]1(NC(=O)CSC[C@@H](N)C(=O)O)C(=O)N2C(C(=O)O)=C(CSc3nnnn3C)CS[C@@H]21		8.55% [at 42.5 µM]
CCCCOCCOCCOC(C)=O	inactive	
CCC(C)C1N=C(C)C(C)S1 (stereo not given)		-3.26%
CC(=O)SC[C@@H](Cc1ccccc1)C(=O)NCC(=O)OCc1ccccc1		2.01% [at 42.5 µM]
CN1CCC(=C2c3ccccc3CCc3sccc32)CC1		5.86% [at 42.5 µM]
FC(F)(F)C(F)(F)C(F)(F)C(F)(F)CCI		-0.634% [at 42.5 µM]
CNC(C)=O		12.2%
C=CC(C)CCC=C(C)C (stereo not given)		7.69%
